Among the data in PubChem BioAssay (NCATS) are Potency and activity, negative = inhibition values, retold here.

Assay [1] has as its target ATP-dependent 6-phosphofructokinase (Trypanosoma brucei brucei) (UniProt O15648). The assay can be described thus: qHTS Assay to Find Inhibitors of T. brucei phosphofructokinase: hit validation (AID 492961). Also: potency is read from the fitted curve at half-maximal effect. In outline:
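Luminescence from ADP-Glo reports ADP generated as T. brucei PFK (1.25 nM) phosphorylates 0.5 mM fructose-6-phosphate using 0.1 mM ATP. Reactions ran 45 min at room temperature, pH 8.0.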

Assay [2] deals with Luciferin 4-monooxygenase (Photinus pyralis) (UniProt P08659). The assay can be described thus: Biochemical firefly luciferase enzyme assay for NPC (AID 624030).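 Also: purified P. pyralis luciferase at 10 nM with luciferin and ATP substrate; 0% = DMSO and -100% = full luciferase inhibition by PTC124 control; nearly all actives have a fitted effect of over 70% in size.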 Summed up: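 Purified P. pyralis luciferase at 10 nM in 50 mM Tris Acetate (final), luminescence read within 5 minutes of enzyme addition to compounds. Activity normalised to PTC124 versus DMSO; concentration-response curves classed by r2, magnitude and activity.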
Chain of Luciferin 4-monooxygenase (Photinus pyralis) (P08659 whole entry, looked up): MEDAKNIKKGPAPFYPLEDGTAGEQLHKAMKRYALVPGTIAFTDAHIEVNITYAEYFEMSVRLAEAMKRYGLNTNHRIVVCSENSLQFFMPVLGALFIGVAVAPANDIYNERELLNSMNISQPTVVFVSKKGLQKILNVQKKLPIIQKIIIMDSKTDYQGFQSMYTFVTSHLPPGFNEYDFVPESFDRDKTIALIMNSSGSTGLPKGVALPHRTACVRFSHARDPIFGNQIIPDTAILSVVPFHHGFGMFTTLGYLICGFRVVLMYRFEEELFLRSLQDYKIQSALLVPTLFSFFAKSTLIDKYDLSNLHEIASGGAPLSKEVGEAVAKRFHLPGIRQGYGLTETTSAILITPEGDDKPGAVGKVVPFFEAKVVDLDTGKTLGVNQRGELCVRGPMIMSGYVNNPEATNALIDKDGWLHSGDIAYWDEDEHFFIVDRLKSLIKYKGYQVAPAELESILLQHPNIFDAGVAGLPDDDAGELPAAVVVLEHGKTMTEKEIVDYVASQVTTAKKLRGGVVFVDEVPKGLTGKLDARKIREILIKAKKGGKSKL

Assay [3] can be described thus: qHTS profiling for inhibitors of Plasmodium falciparum proliferation (AID 504749). Also: potency is read from the fitted curve at half-maximal effect.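 As to activity, negative = inhibition: 0% = DMSO vehicle and full inhibition = artemisinin control.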 As to all read-outs here: nearly all actives have a fitted effect of over 60% in size. The following applies: P. falciparum in erythrocytes, SYBR Green DNA, 72 h; for activity, negative = inhibition: at 28.7 µM (top of the series). Summed up:
(§1)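 P. falciparum-infected erythrocytes (0.3% parasitemia, 2.5% hematocrit) incubated with compound 72 h at 37 C, 5% CO2. Parasite DNA detected by SYBR Green after lysis, overnight at room temperature; normalised to 0.29 uM artemisinin and DMSO.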

Assay [4] relates to CP185. Described as above. To be noted: P. falciparum in erythrocytes, SYBR Green DNA, 72 h; series mostly up to 28.7 µM. In outline: as §1
For assay [5], the system named is CP192. Described as above. The following applies: P. falciparum in erythrocytes, SYBR Green DNA, 72 h; series mostly up to 28.7 µM. Summed up: as §1
Assay [6] deals with CP211. Described as above. To be noted: P. falciparum in erythrocytes, SYBR Green DNA, 72 h; series mostly up to 28.7 µM. Summed up:
as §1

Assay [7] relates to CP238. The assay is described as above. To be noted: P. falciparum in erythrocytes, SYBR Green DNA, 72 h; series mostly up to 28.7 µM. In outline: as §1
The test system of assay [8] is CP252. Described as above. The following applies: P. falciparum in erythrocytes, SYBR Green DNA, 72 h; series mostly up to 28.7 µM. In outline:
as §1

Assay [9] relates to CP262. The assay is described as above. The following applies: P. falciparum in erythrocytes, SYBR Green DNA, 72 h; series mostly up to 28.7 µM. In outline: as §1
Assay [10] relates to CP265. Described as above. To be noted: P. falciparum in erythrocytes, SYBR Green DNA, 72 h; series mostly up to 28.7 µM. Summed up:
as §1

Assay [11] concerns CP269. The description is as above. To be noted: P. falciparum in erythrocytes, SYBR Green DNA, 72 h; series mostly up to 28.7 µM. Summed up: as §1
Assay [12] relates to CP286. The assay is described as above. To be noted: P. falciparum in erythrocytes, SYBR Green DNA, 72 h; series mostly up to 28.7 µM. In outline:
as §1

The subject of assay [13] is CP315. The description is as above. To be noted: P. falciparum in erythrocytes, SYBR Green DNA, 72 h; series mostly up to 28.7 µM. Summed up:
as §1

Assay [14] deals with CP329. Described as above. The following applies: P. falciparum in erythrocytes, SYBR Green DNA, 72 h; series mostly up to 28.7 µM. Summed up:
as §1

Assay [15] concerns DFO2036. Described as above. The following applies: P. falciparum in erythrocytes, SYBR Green DNA, 72 h; series mostly up to 28.7 µM. In outline:
as §1

Assay [16] relates to Dd2. Described as above. The following applies: P. falciparum in erythrocytes, SYBR Green DNA, 72 h; series mostly up to 28.7 µM. Summed up:
as §1

For assay [17], the system named is ECU. The description is as above. The following applies: P. falciparum in erythrocytes, SYBR Green DNA, 72 h; series mostly up to 28.7 µM. In outline:
as §1

Assay [18] deals with FAB9. Described as above. The following applies: P. falciparum in erythrocytes, SYBR Green DNA, 72 h; series mostly up to 28.7 µM. In outline:
as §1

The test system of assay [19] is JCK. The assay is described as above. The following applies: P. falciparum in erythrocytes, SYBR Green DNA, 72 h; series mostly up to 28.7 µM. Summed up:
as §1

In assay [20] the test system is N140. The assay is described as above. To be noted: P. falciparum in erythrocytes, SYBR Green DNA, 72 h; series mostly up to 28.7 µM. In outline:
as §1

Inconclusive results are not listed. A number with no mark means an inactive call. Calls of active or inactive are those of the source. Calls follow the shape of the dose curve; as a rule, active = well fitted curve in the direction sought with a large enough effect; inconclusive = small, poorly fitted or top-dose-only effect, or another doubt; inactive = no such curve, though single readings can be large; an effect the other way counts as inactive or inconclusive.

Chain of ATP-dependent 6-phosphofructokinase (Trypanosoma brucei brucei) (O15648 whole entry, looked up): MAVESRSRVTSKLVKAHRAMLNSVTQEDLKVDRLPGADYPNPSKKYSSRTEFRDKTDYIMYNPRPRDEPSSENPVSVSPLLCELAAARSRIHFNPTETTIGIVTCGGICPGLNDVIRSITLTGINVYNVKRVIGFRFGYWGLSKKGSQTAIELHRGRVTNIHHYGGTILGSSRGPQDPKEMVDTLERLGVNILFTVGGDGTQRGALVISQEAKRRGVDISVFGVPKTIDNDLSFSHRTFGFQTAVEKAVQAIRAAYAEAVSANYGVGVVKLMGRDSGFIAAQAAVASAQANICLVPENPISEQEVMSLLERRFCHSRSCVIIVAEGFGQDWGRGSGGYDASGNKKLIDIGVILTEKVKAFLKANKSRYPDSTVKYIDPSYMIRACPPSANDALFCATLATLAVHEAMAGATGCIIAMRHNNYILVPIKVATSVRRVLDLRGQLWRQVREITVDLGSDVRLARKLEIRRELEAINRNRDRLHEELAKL

With `C#C[C@@]1(O)CC[C@@H]2[C@H]3CCC4=C/C(=N\O)CC[C@H]4[C@@H]3CC[C@]21CC`, the Potency result in assay [1], in assay [2], in assay [4], in assay [5], in [6] and in [7] was “inactive” each time. For the same compound, the Potency result in assay [8], in assay [9], in assay [10], in assay [11], in assay [12] and in [13] was “inactive” in each case. The Potency result in assay [14], in assay [15], in assay [16], in assay [17], in assay [18] and in assay [19] was “inactive” each time. Moreover, the Potency entry in [20] is “inactive”. The activity, negative = inhibition is -13.3% in [3] (parasite line A) and -2.2% in assay [3] (parasite line B).
As for `CCCSS/C(CCO)=C(/C)N(C=O)Cc1cnc(C)nc1N`, the Potency entry in assay [1], in assay [2], in assay [4], in assay [5], in assay [6] and in assay [7] was “inactive” throughout. The Potency entry in assay [8], in assay [9], in [10], in [11], in [12] and in [13] was “inactive” throughout. The Potency result in assay [14], in assay [15], in [16], in assay [17], in [18] and in assay [19] was “inactive” in each case. The Potency result in assay [20] was “inactive”. The values for the activity, negative = inhibition in [3] (parasite line A) and in assay [3] (parasite line B) were -20.8% and -22.2%, respectively.
As for `OCC(O)C(O)C(O)C(O)CO` (configuration not stated), the Potency entry in assay [1], in assay [2], in assay [4], in assay [5], in assay [6] and in [7] was “inactive” in each case. For the same compound, the Potency result in assay [8], in [9], in assay [10], in assay [11], in [12] and in assay [13] was “inactive” throughout. Also, the Potency entry in assay [14], in assay [15], in assay [16], in assay [17], in assay [18] and in assay [19] was “inactive” in each case. In addition, the Potency entry in [20] was “inactive”. For the same compound, the activity, negative = inhibition in [3] (parasite line B) is 7.82%.
Take `NC(C(=O)O)C(O)c1ccc(O)c(O)c1` (configuration not stated): the Potency was 4.47 µM (active) in assay [1], 14.1 µM (active) in [3] (parasite line A) and 12.6 µM (active) in assay [20]. For the same compound, the Potency entry in assay [13] and in [19] was “inactive” in each case.
Turning to `CCCCC(=O)OC1CCC2C3CCc4cc(O)ccc4C3CC[C@]12C` (some centres not stated), the Potency result in assay [1], in assay [2], in assay [4], in [5], in assay [6] and in assay [7] was “inactive” throughout. The Potency entry in assay [8], in [9], in [10], in [11], in [12] and in assay [13] was “inactive” in each case. In addition, the Potency entry in assay [14], in assay [15], in [17], in [18] and in [19] was “inactive” throughout. In addition, the activity, negative = inhibition in [3] (parasite line A) is -29.6%. Besides, the Potency in [20] is 11.2 µM (active).
Turning to `CCC1OC(=O)C[C@H](O)C(C)[C@@H](O[C@@H]2OC(C)C(O)C(N(C)C)C2O)C(CCN2CC(C)CC(C)C2)CC(C)C(=O)/C=C/C(C)=C\[C@@H]1COC1OC(C)C(O)C(OC)C1OC` (some centres not stated), the Potency entry in [1], in [2] and in [18] was “inactive” each time. Further, the activity, negative = inhibition in [3] (parasite line A) is -29.2%. The Potency was 5.62 µM (active) in assay [12], 3.98 µM (active) in assay [16] and 10 µM (active) in assay [20].
As to `CCOc1ccccc1O[C@@H](c1ccccc1)[C@@H]1CNCCO1`, the Potency entry in assay [1], in assay [2], in assay [4], in [5], in assay [6] and in assay [9] was “inactive” each time. Besides, the Potency result in assay [11], in assay [13], in assay [14], in [15] and in assay [18] was “inactive” each time. In addition, the activity, negative = inhibition in assay [3] (parasite line A) was -12.8%. Further, the Potency in assay [16] was 0.0794 µM (active); in [17], 7.94 µM (active).
With `CNC1CCc2cc(OC)c(OC)c(OC)c2-c2ccc(OC)c(=O)cc21` (configuration not stated), the Potency result in [1], in assay [2], in assay [4], in assay [5], in assay [6] and in assay [7] was “inactive” throughout. Moreover, the Potency result in [8], in assay [9], in assay [10], in [11], in assay [12] and in [13] was “inactive” throughout. For the same compound, the Potency result in assay [14], in assay [15], in [17], in [18], in [19] and in assay [20] was “inactive” throughout. The results for the activity, negative = inhibition in assay [3] (parasite line A) and in [3] (parasite line B) were -5.32% and 0.292%, respectively.
`CCN(CC)C(=O)[C@@]1(c2ccccc2)C[C@@H]1CN`: the Potency result in assay [1], in [2], in assay [4], in assay [5], in [6] and in [7] was “inactive” throughout. For the same compound, the Potency result in assay [8], in assay [9], in [10], in [11], in assay [12] and in assay [13] was “inactive” each time. Also, the Potency result in assay [14], in [15], in [16], in assay [17], in [18] and in [19] was “inactive” throughout. Besides, the Potency result in assay [20] was “inactive”. Moreover, the results for the activity, negative = inhibition in assay [3] (parasite line A) and in assay [3] (parasite line B) were 3.47% and 2.1%, respectively.
On to `Nc1nc(Cl)nc2c1ncn2[C@@H]1O[C@H](CO)[C@H](O)C1F` (some centres not stated), for which the Potency result in assay [1], in assay [2], in assay [4], in assay [5], in [6] and in assay [7] was “inactive” throughout. Further, the Potency result in assay [8], in assay [9], in [10], in assay [11], in assay [12] and in assay [13] was “inactive” each time. For the same compound, the Potency entry in assay [14], in assay [15], in assay [16], in assay [17], in assay [18] and in assay [19] was “inactive” each time. In addition, in assay [20], the Potency result is “inactive”. Moreover, the activity, negative = inhibition in [3] (parasite line A) is -2.17%.
Turning to `CC(=O)O[C@]1(C(C)=O)CCC2C3CCC4=CC(=O)CCC4(C)C3(F)C(O)CC21C` (some centres not stated), the Potency entry in assay [1], in assay [2], in assay [4], in assay [5], in assay [6] and in assay [7] was “inactive” each time. In addition, the Potency entry in [8], in [9], in [10], in assay [11], in assay [12] and in assay [13] was “inactive” in each case. For the same compound, the Potency result in [14], in assay [15], in assay [16], in assay [17], in assay [18] and in assay [19] was “inactive” in each case. For the same compound, the Potency result in assay [20] is “inactive”. Further, the values for the activity, negative = inhibition in [3] (parasite line A) and in assay [3] (parasite line B) were 7.47% and -19%, respectively.
Turning to `C=C1C(n2cnc3c(=O)[nH]c(N)nc32)C[C@H](O)[C@H]1CO` (some centres not stated), the Potency result in assay [1], in [2], in assay [5], in assay [6], in assay [7] and in assay [8] was “inactive” in each case. Moreover, the Potency result in assay [10], in assay [11], in [13], in [14], in assay [15] and in [16] was “inactive” throughout. Further, the Potency entry in assay [17], in assay [18], in assay [19] and in [20] was “inactive” each time. The activity, negative = inhibition was 9.61% in [3] (parasite line A) and -7.65% in assay [3] (parasite line B).
